The text below walks through data of PubChem BioAssay.

Molecules are shown by their SMILES. Calls of active or inactive are those of the source.

The target of one assay is Albumin (Bos taurus) (UniProt P02769). The assay is described as follows: compounds binding labelled BSA control protein – biochemical, small-molecule microarray, Alexa647 label, 635/667 nm fluorescence, artefact control for SMM control protein annotation, profiling panel (AID 1118).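 Note: score merges 667 nm emission intensity and signal-to-noise per printed compound spot.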 As to conditions: BSA-A647 binding, fluorescence 635 nm, higher = more signal.
Chain of Albumin (Bos taurus) (P02769 whole entry, looked up): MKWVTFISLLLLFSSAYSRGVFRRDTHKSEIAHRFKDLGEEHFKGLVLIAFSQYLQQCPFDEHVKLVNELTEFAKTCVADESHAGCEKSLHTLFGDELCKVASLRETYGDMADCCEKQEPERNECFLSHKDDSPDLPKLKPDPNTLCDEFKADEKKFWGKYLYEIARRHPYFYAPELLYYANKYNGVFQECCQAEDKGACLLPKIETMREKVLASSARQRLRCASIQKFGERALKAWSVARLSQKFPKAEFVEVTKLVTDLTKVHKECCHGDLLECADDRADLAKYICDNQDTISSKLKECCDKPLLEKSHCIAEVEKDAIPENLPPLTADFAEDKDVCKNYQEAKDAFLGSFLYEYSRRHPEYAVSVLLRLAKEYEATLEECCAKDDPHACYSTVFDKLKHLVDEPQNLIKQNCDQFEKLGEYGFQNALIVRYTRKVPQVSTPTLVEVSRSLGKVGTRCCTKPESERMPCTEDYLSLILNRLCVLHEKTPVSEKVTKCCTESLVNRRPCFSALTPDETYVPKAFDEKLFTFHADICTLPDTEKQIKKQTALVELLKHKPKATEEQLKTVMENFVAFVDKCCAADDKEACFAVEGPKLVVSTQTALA
Assay [1] can be described thus: probe aXIP binding to arrayed compounds – biochemical, NeuroSMM set, 635/667 nm fluorescence, primary screen (AID 1119).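 Note: probe is the protein aXip251-270 applied at 1 µg/mL to compound-printed slides; binding of probe to printed compounds measured as 667 nm fluorescence plus signal to noise.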 As to conditions: small-molecule microarray, higher = more signal, called active from +8 up or from −8 down.
Assay [2] can be described thus: probe aNOTCH3 binding on compound microarray – biochemical, small-molecule microarray, 635/667 nm fluorescence, primary screen (AID 1120).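 Note: probe is a biotin-tagged antibody raised against NOTCH3 rather than NOTCH3 protein; score merges spot fluorescence near 667 nm with spot signal to noise.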 The note with it: higher = more signal.
Assay [3] can be described thus: probe aNOTCH2 binding on compound microarray – biochemical, small-molecule microarray, 635/667 nm fluorescence, primary screen (AID 1121).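 Note: score merges feature fluorescence read at 667 nm with its signal to noise.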 The note with it: higher = more signal.
Assay [4] deals with Carbonic anhydrase 2 (Homo sapiens) (UniProt P00918). The assay is described as follows: compounds binding carbonic anhydrase 2 – biochemical, small-molecule microarray, Alexa647-labelled CAII, profiling panel (AID 1122). As to conditions: CAII-A647 binding fluorescence, higher = more signal.
Assay [5] in a line: COS7 lysate on small-molecule microarray, probe aHis, 635 nm (AID 1123).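 Note: z-score combines 667nm fluorescence intensity with signal-to-noise per printed compound spot.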 As to conditions: COS7 cell lysate, fluorescence, higher = more signal.
A short description of assay [6]: probe aLAP1 signal on lysate-treated microarray – cell lysate, small-molecule microarray, COS7 lysate, primary screen (AID 1124).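 Note: lysate comes from COS7 cells expressing LAP1 and is applied at 0.3 µg/mL; score merges spot fluorescence near 667 nm with signal-to-noise over triplicate slides.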 As to conditions: probe aLAP1, fluorescence, higher = more signal.
The test system of another assay is Sam68 (KHDRBS1). The assay is described as follows: compounds binding KHDRBS1 protein – biochemical, small-molecule microarray, 635 nm fluorescence, primary screen (AID 1125).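 Note: score merges 667 nm channel intensity with signal to noise over triplicate slides.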 As to conditions: higher = more signal.
Assay [7] concerns Chordin-like protein 2 (CHRDL2). Description: compounds binding chordin-like 2 – biochemical, small-molecule microarray, 635 nm fluorescence, primary screen (AID 1126).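 Note: printed compound slides probed with Chrdl2 protein at 4 µg/mL for 1 h at 4 C; score merges 667 nm emission intensity with signal to noise over three replicate slides.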 As to conditions: fluorescence 635 nm, higher = more signal.
The target of assay [8] is Concanavalin-A (Canavalia ensiformis) (UniProt P02866). Description: compounds binding concanavalin A lectin – biochemical, small-molecule microarray, Alexa647 label, 635 nm, artefact control for SMM control protein annotation, primary screen (AID 1127).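 Note: z combines 667 nm emission intensity with signal-to-noise across three replicate slides.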 As to conditions: ConA-A647 binding fluorescence, higher = more signal.
Chain of Concanavalin-A (Canavalia ensiformis) (P02866 whole entry, looked up): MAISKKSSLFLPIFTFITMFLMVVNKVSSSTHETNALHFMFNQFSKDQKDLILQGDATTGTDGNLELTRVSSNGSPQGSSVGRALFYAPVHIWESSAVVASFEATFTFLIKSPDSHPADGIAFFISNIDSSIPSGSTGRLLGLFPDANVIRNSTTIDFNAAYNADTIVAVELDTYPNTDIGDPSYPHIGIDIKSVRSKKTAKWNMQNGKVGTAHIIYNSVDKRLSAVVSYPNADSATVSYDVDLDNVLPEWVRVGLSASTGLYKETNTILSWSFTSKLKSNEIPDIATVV

For `O=C(CS)NCCCCCCNC(=O)[C@H]1C[C@H]2C(=O)NCC(=O)N2[C@H]1c1cccc(OCCO)c1`, the composite z-score was -0.509 with Albumin (Bos taurus); 0.191 in assay [2]; -0.0995 in assay [3]; 0.458 in assay [4]; 1.37 in assay [5]; 0.122 in assay [6]. Also, the composite z-score in the assay on Sam68 (KHDRBS1) was 0.221; in assay [7], 0.283; in assay [8], 0.966. Moreover, the composite Z-score in [1] was 0.54 (inactive).
Turning to `COC(=O)[C@@]1(Cc2ccc(OC)cc2)[C@H]2c3cc(C(=O)N(C)C)n(Cc4c(CO)[nH]cc(C)c4=O)c3C[C@H]2CN1C(=O)c1ccccc1`, the composite z-score with Albumin (Bos taurus) was 0.302; in assay [2] it was 0.23; in assay [3], 0.484; in [4], 0.876; in assay [5] it was 2.97; in assay [6], 0.221. For the same molecule, the composite z-score in the assay on Sam68 (KHDRBS1) is 0.55; in assay [7], -0.31; in assay [8], 0.554. Also, the composite Z-score in assay [1] is 0.0713 (inactive).
In the case of `CCOC(=O)C1=CC[C@@H](c2ccccc2)N(S(=O)(=O)c2ccc(C)cc2)[C@@H]1C#N`, the composite z-score was 0.118 in the assay with Albumin (Bos taurus); 0.0112 in assay [2]; -0.026 in assay [3]; 0.518 in assay [4]; 1.87 in assay [5]; -0.0567 in assay [6]. For the same molecule, the composite z-score in the assay with Sam68 (KHDRBS1) was 1.23; in [7], -0.315; in assay [8] it was 0.855. Further, the composite Z-score in assay [1] is 0.4 (inactive).
As for `O=C1N(Cc2ccccc2)c2ccccc2C[C@@]12N=C(c1ccc(OCCCO)cc1)O[C@H]2c1ccccc1`, the composite z-score is 0.542 with Albumin (Bos taurus); -0.0328 in assay [2]; -0.0664 in assay [3]; 0.183 in assay [4]; 2.47 in assay [5]; -0.0401 in assay [6]. The composite z-score in the assay with Sam68 (KHDRBS1) was 1.29; in assay [7], 0.0949; in assay [8] it was 1.06. Further, the composite Z-score in assay [1] is -0.329 (inactive).
Turning to `COC(=O)C(CC#Cc1ccc2c(c1)[C@]1(C(=O)N2)[C@H](C(N)=O)[C@H]2C(=O)O[C@H](c3ccccc3)[C@H](c3ccccc3)N2[C@@H]1c1ccccc1OCCO)C(=O)OC`, the composite z-score with Albumin (Bos taurus) was 0.398; in assay [2], -0.248; in [3], -0.124; in assay [4], 0.434; in [5], 2.34; in assay [6] it was 0.782. The results for the composite z-score (in the assay with Sam68 (KHDRBS1); in assay [7]; in [8]) were 1.13, -0.0393 and 1.12, respectively. In assay [1], the composite Z-score was -0.363 (inactive).
Take `[N-]=[N+]=NCc1ccccc1[C@H]1OC(c2ccc(OCCCO)cc2)=N[C@@]1(Cc1ccccc1N=[N+]=[N-])C(=O)N1CCOCC1`: the composite z-score with Albumin (Bos taurus) is 0.939; in assay [2] it was 0.0159; in assay [3], -0.0895; in [4], 0.676; in assay [5], 2.57; in assay [6], -0.14. The results for the composite z-score (with Sam68 (KHDRBS1); in assay [7]; in [8]) were 1.3, -0.596 and 1.14, respectively. For the same molecule, in assay [1], the composite Z-score was 0.594 (inactive).
As to `CN1C(=O)C2C(C1=O)C1C=C(CCCO)C2C(C2CC2)N1C` (stereo not given), the composite z-score was 0.913 with Albumin (Bos taurus); -0.16 in assay [2]; -0.149 in assay [3]; 0.839 in assay [4]; 0.746 in assay [5]; -0.67 in assay [6]. Besides, the values for the composite z-score (in the assay with Sam68 (KHDRBS1); in assay [7]; in assay [8]) were -0.293, -0.338 and -1.39, respectively. Also, in assay [1], the composite Z-score is 0.178 (inactive).
In the case of `CN1C2C=C(c3ccc(CO)cc3)C(C3C(=O)N(C(N)=O)C(=O)C32)C1C1CC1` (stereo not given), the composite z-score with Albumin (Bos taurus) is -0.43; in [2] it was -0.206; in [3] it was -0.146; in assay [4] it was -0.117; in assay [5], 0.151; in assay [6] it was -0.262. In addition, the values for the composite z-score (in the assay with Sam68 (KHDRBS1); in [7]; in assay [8]) were 0.267, -0.0733 and 0.688, respectively. The composite Z-score in assay [1] was -0.378 (inactive).
In the case of `CCCCC(=C=CC[C@H](O)c1ccccc1OCCO)CCO`, the composite z-score with Albumin (Bos taurus) was 0.0552; in assay [2], -0.16; in assay [3], -0.164; in [4], 0.524; in [5] it was 1.91; in [6], 0.0655. Moreover, the values for the composite z-score (in the assay on Sam68 (KHDRBS1); in [7]; in assay [8]) were 0.597, -0.336 and -0.14, respectively. Besides, the composite Z-score in assay [1] was 0.849 (inactive).
Take `COCCCNC(=O)[C@]1(Cc2ccccc2N=[N+]=[N-])N=C(c2ccc(OCCCO)cc2)O[C@@H]1c1ccccc1`: the composite z-score with Albumin (Bos taurus) stood at 0.894; in assay [2], 0.619; in [3], 0.308; in assay [4], 0.304; in assay [5], 2.85; in assay [6] it was 0.536. In addition, the figures for the composite z-score (in the assay on Sam68 (KHDRBS1); in assay [7]; in assay [8]) were 1.3, -0.586 and 1.11, respectively. In addition, the composite Z-score in assay [1] is 0.522 (inactive).
For the molecule `C=C(CCCC)/C(=C/C[C@@H](OC(C)=O)c1cccc(OCCO)c1)c1cc(C(=O)OC)ccc1OC`, the composite z-score was 0.119 in the assay with Albumin (Bos taurus); -0.0131 in assay [2]; -0.168 in assay [3]; 0.561 in assay [4]; -0.22 in assay [5]; -0.247 in assay [6]. In addition, the composite z-score is 0.71 in the assay with Sam68 (KHDRBS1), -0.0137 in [7] and -0.656 in assay [8]. In assay [1], the composite Z-score is 0.303 (inactive).
Take `Cc1ccc(N2C(=O)c3ccccc3[C@@H](C(=O)NCCN3CCOCC3)[C@@H]2c2ccc(CO)cc2)nc1`: the composite z-score is 0.132 with Albumin (Bos taurus); 0.595 in [2]; -0.162 in [3]; -0.234 in assay [4]; 0.719 in [5]; -0.496 in assay [6]. Moreover, the values for the composite z-score (in the assay with Sam68 (KHDRBS1); in assay [7]; in assay [8]) were -0.342, -1.27 and -0.469, respectively. For the same molecule, in [1], the composite Z-score was 0.309 (inactive).
Turning to `COC(=O)[C@@]1(Cc2ccc(F)cc2)[C@H]2c3cc(C(=O)N(C)C)n(CCF)c3C[C@H]2CN1C(=O)c1ccccc1`, the composite z-score in the assay with Albumin (Bos taurus) was 0.914; in [2], -0.0044; in assay [3], 0.057; in assay [4], 0.733; in assay [5], 2.6; in [6], 0.89. For the same molecule, the composite z-score in the assay with Sam68 (KHDRBS1) was 0.706; in [7] it was -0.411; in [8] it was 0.476. In [1], the composite Z-score was 0.312 (inactive).
Consider `COC(=O)[C@@]1(Cc2ccc(F)cc2)[C@H]2c3cc(C(=O)N4CCCC4)n(Cc4ccc(OC(F)(F)F)cc4)c3C[C@H]2CN1C(=O)c1ccccc1`, for which the composite z-score was 0.435 with Albumin (Bos taurus); 0.0026 in [2]; -0.0108 in assay [3]; 0.861 in [4]; 1.96 in assay [5]; 0.32 in [6]. Further, the composite z-score was -0.701 with Sam68 (KHDRBS1), -0.0979 in [7] and -0.484 in assay [8]. The composite Z-score in assay [1] is -0.328 (inactive).
Take `COCCCNC(=O)[C@@]1(c2ccc([N+](=O)[O-])cc2)CC(=O)N(C2CCCCC2)[C@@H]1c1ccc(CO)cc1I`: the composite z-score is -0.102 with Albumin (Bos taurus); -0.095 in [2]; 0.0409 in assay [3]; 0.427 in assay [4]; 2.23 in assay [5]; 0.426 in [6]. Besides, the figures for the composite z-score (with Sam68 (KHDRBS1); in [7]; in [8]) were 1.03, 0.151 and 1.14, respectively. In addition, the composite Z-score in [1] is 2.09 (inactive).
Regarding `COC(=O)[C@@]1(Cc2ccc(F)cc2)[C@H]2c3cc(C(=O)N(C)C)n(Cc4ccsc4Br)c3C[C@H]2CN1C(=O)c1ccccc1`, the composite z-score is 0.745 with Albumin (Bos taurus); 1.88 in assay [2]; 1.08 in assay [3]; 0.938 in [4]; 2.95 in assay [5]; 1.65 in assay [6]. Besides, the composite z-score in the assay on Sam68 (KHDRBS1) was 0.0161; in assay [7], -0.0576; in [8], 1.13. Besides, the composite Z-score in assay [1] is -0.857 (inactive).
Consider `COC(=O)[C@H](Cc1ccccc1)N1CC(C)(OC)O[C@@H](Cc2ccccc2)[C@H]1/C=C/C1CC1` (stereo not given in full), for which the composite z-score was -0.266 with Albumin (Bos taurus); -0.165 in assay [2]; -0.108 in assay [3]; 0.348 in assay [4]; 0.763 in assay [5]; 0.106 in assay [6]. For the same molecule, the composite z-score was 0.417 with Sam68 (KHDRBS1), -0.359 in [7] and 0.371 in [8]. Besides, the composite Z-score in assay [1] is 0.571 (inactive).
